Laboratory results taken from PubChem BioAssay (EPA / NIEHS).
Active and inactive are the calls of the source. The calls were made as follows: active = hit-call score of the fitted dose curve at least 0.9, where 1 is the maximum; inactive = score below 0.9.

Legend:
[1] = ATG_CRE_CIS: Attagene CIS-FACTORIAL HepG2 Assay for human cAMP Responsive Element (CRE) binding protein 3 (AID 2282926); details: HepG2 CRE cis-reporter, Attagene multiplexed mRNA; actives raise or lower the signal
Method in brief: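 Multiplexed transcription-unit reporters transfected into HepG2; 24 h dosing; RT-PCR/capillary electrophoresis fluorescence read-out; bidirectional fit vs DMSO.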

[2] = target: CCAAT/enhancer-binding protein beta (Homo sapiens) (UniProt P17676); experiment: ATG_C_EBP_CIS: Attagene CIS-FACTORIAL HepG2 Assay for human CCAAT/Enhancer Binding Protein (C/EBP) beta (AID 2282927); details: HepG2 Attagene cis-factorial transcription factor reporter; actives raise or lower the signal
Method in brief: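 Endogenous transcription factor activity in human liver HepG2 cells is inferred from induction of a CEBPB-linked reporter mRNA. Exposure lasts 24 h; activity is fitted in both directions relative to DMSO.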

[3] = ATG_CMV_CIS: Attagene CIS-FACTORIAL HepG2 Assay for human CMV (Internal Marker) (AID 2282928); details: HepG2 CMV promoter reporter, transcription factor profiling; actives raise or lower the signal;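 also: endpoint acts as a background internal control marker rather than a target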
Method in brief: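 Endogenous transcription factor activity read in HepG2 via transfected cis-promoter reporter units. After 24 h dosing, reporter mRNA measured by RT-PCR/capillary electrophoresis; gain or loss of signal fit relative to DMSO.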

[4] = ATG_DR4_LXR_CIS: Attagene CIS-FACTORIAL HepG2 Assay for human Liver X Receptor (LXR), DR4 submotif (AID 2282929); details: HepG2 Attagene DR4 cis-reporter, mRNA transcription; actives raise or lower the signal
Method in brief: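 DR4 cis-reporter in HepG2, 24 h exposure. Detection: RT-PCR, 6-FAM labelling, CE fragment analysis. Endpoint fitted bidirectionally, DMSO = baseline.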

[5] = target: Aryl hydrocarbon receptor (Homo sapiens) (UniProt P35869); experiment: ATG_Ahr_CIS: Attagene CIS-FACTORIAL HepG2 Assay for human Aryl Hydrocarbon Receptor (Ahr) (AID 2282930); details: HepG2 AhR cis-factorial reporter transcription; actives raise or lower the signal
Method in brief: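 Transient MRTU transfection of HepG2 → 24 h compound exposure → total RNA, oligo(dT) RT → PCR, 6-FAM extension, HpaI cut → CE fluorescence. DMSO = baseline; bidirectional curve fit.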

[6] = ATG_AP_1_CIS: Attagene CIS-FACTORIAL HepG2 Assay for human Activator Protein 1 (AP-1) (AID 2282931); details: HepG2 Attagene cis-factorial AP-1 reporter mRNA; actives raise or lower the signal
Method in brief: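 Cis-regulated reporter units transiently expressed in HepG2 report endogenous transcription-factor activity. Signal: reporter mRNA at 24 h, via RT-PCR and fluorescent capillary electrophoresis. Endpoint derived by bidirectional fitting, DMSO as negative control.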

[7] = ATG_AP_2_CIS: Attagene CIS-FACTORIAL HepG2 Assay for human Activator Protein 2 (AP-2) (AID 2282932); details: HepG2 AP-2 cis-reporter, Attagene transcription factor profiling; actives raise or lower the signal
Method in brief: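 HepG2, transient MRTU transfection, cis-regulated reporters; 24 h compound exposure; RNA isolated, RT-PCR, 6-FAM labelling, HpaI digest, CE fluorescence. DMSO = negative control/baseline, bidirectional fit.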

[8] = ATG_BRE_CIS: Attagene CIS-FACTORIAL HepG2 Assay for human Bone Morphogenetic Protein (BMP) Response Element (BRE) (AID 2282933); details: HepG2 BMP response element reporter, Attagene transcription factor profiling; actives raise or lower the signal
Method in brief: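 A HepG2 multiplex reporter system measured inducible reporter mRNA 24 h post-dosing. Detection: RT-PCR, 6-FAM primer extension, HpaI digestion, capillary electrophoresis. Activity fitted bidirectionally relative to DMSO.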

[9] = target: Transcription factor E2F1 (Homo sapiens) (UniProt Q01094); experiment: ATG_E2F_CIS: Attagene CIS-FACTORIAL HepG2 Assay for human E2F Transcription Factor 1 (AID 2282935); details: HepG2 Attagene cis-reporter, E2F reporter RNA transcripts; actives raise or lower the signal
Method in brief: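 Cis-element reporter mRNA induction in transiently transfected HepG2, 24 h exposure. Activity fitted in both directions relative to DMSO negative control.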

[10] = ATG_M_61_CIS: Attagene CIS-FACTORIAL HepG2 Assay for M61 Transcription Factor (Internal Marker) (AID 2282937); details: HepG2 Attagene CIS-FACTORIAL M61 internal marker reporter; actives raise or lower the signal
Method in brief: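 Background-control endpoint: HepG2 cells with cis-regulated reporter constructs, 24 h exposure, reporter mRNA detected via fluorescent primer extension and capillary electrophoresis; values from bidirectional fitting with DMSO baseline.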

[11] = ATG_EGR_CIS: Attagene CIS-FACTORIAL HepG2 Assay for human Early Growth Response 1 (EGR1) (AID 2282938); details: HepG2 Attagene CIS-FACTORIAL EGR reporter mRNA; actives raise or lower the signal
Method in brief: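 Endpoint derived by bidirectional fitting versus DMSO vehicle. Method: cis-promoter reporter units transfected into HepG2, 24 h dosing, RNA isolation, RT-PCR with 6-FAM primer extension and HpaI digestion, then capillary electrophoresis fluorescence detection.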

[12] = ATG_M_19_CIS: Attagene CIS-FACTORIAL HepG2 Assay for M19 Transcription Factor (Internal Marker) (AID 2282939); details: HepG2 Attagene CIS-FACTORIAL M19 internal marker reporter; actives raise or lower the signal
Method in brief: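 Chemical-treated HepG2 (24 h) with MRTU constructs; reporter transcripts detected by fluorescent RT-PCR fragment analysis on capillary electrophoresis. Internal background marker, DMSO as baseline.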

[13] = ATG_Ets_CIS: Attagene CIS-FACTORIAL HepG2 Assay for human Erythroblast Transformation Specific (ETS) (AID 2282941); details: HepG2 ETS cis-reporter transcription, actives raise or lower the signal
Method in brief: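 Steps: transfect HepG2 with multiple reporter units; treat compound 24 h; isolate RNA, DNase-treat, reverse-transcribe; PCR-amplify, label with 6-FAM, digest with HpaI; separate by capillary electrophoresis. Activity fitted both directions versus DMSO.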

[14] = target: Hepatocyte nuclear factor 3-beta (Homo sapiens) (UniProt Q9Y261); experiment: ATG_FoxA2_CIS: Attagene CIS-FACTORIAL HepG2 Assay for human Forkhead box A2 (FOXA2) (AID 2282942); details: HepG2 cis-reporter transcription factor activity, 24 h; actives raise or lower the signal
Method in brief: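 Measured: reporter mRNA induction or loss in HepG2 transiently carrying multiple cis-regulated reporter units, 24 h after dosing. Quantified by RT-PCR plus capillary electrophoresis, normalised to DMSO.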

[15] = ATG_FoxO_CIS: Attagene CIS-FACTORIAL HepG2 Assay for human Forkhead box O (FoxO) (AID 2282943); details: HepG2 Attagene cis-reporter, FoxO element, mRNA; actives raise or lower the signal
Method in brief: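 HepG2, transient MRTU transfection (cis element, endogenous TFs). Dose 24 h. TriZol RNA → oligo(dT) RT → PCR → 6-FAM primer extension → HpaI cut → CE. Gain/loss vs DMSO.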

[16] = ATG_GATA_CIS: Attagene CIS-FACTORIAL HepG2 Assay for human GATA Binding Protein (AID 2282944); details: HepG2 GATA cis-element reporter, Attagene multiplex mRNA; actives raise or lower the signal
Method in brief: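 Transfected cis-reporter HepG2 cells were treated with chemicals for 24 hours. Total RNA was then converted to cDNA, amplified with reporter-specific primers and analysed by fluorescent capillary electrophoresis, using DMSO-treated wells as baseline.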

[17] = ATG_GLI_CIS: Attagene CIS-FACTORIAL HepG2 Assay for human Zinc Finger Protein GLI1 (AID 2282945); details: HepG2, Attagene cis-factorial reporter mRNA, GLI element; actives raise or lower the signal
Method in brief: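 Bidirectional curve fits relative to DMSO, using reporter mRNA levels from RT-PCR plus capillary electrophoresis. Cells were HepG2 transiently carrying cis-regulated reporter constructs, harvested 24 h after dosing.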

[18] = ATG_E_Box_CIS: Attagene CIS-FACTORIAL HepG2 Assay for human Enhancer Box (E-box) (AID 2282936); details: HepG2 E-box cis-reporter transcription, actives raise or lower the signal
Method in brief: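 Cells: HepG2 (human liver), transient MRTU transfection. Exposure 24 h. RNA → oligo(dT) RT → PCR → 6-FAM label → HpaI → CE. Activity fitted both directions relative to DMSO.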

[19] = ATG_ERE_CIS: Attagene CIS-FACTORIAL HepG2 Assay for Estrogen Response Element (ERE) (AID 2282940); details: HepG2 ERE cis-reporter, Attagene RNA transcript; actives raise or lower the signal
Method in brief: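 Human liver cells (HepG2) bearing transiently transfected, promoter-regulated reporter units were exposed 24 h. Reporter mRNA induction was detected by capillary electrophoresis of labelled RT-PCR products and fitted bidirectionally to DMSO.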

[20] = target: Retinoic acid receptor alpha (Homo sapiens) (UniProt P10276); experiment: ATG_DR5_RAR_CIS: Attagene CIS-FACTORIAL HepG2 Assay for human Retinoic Acid Receptor Alpha (RARE), DR5 submotif (AID 2282934); details: HepG2 Attagene cis-factorial RARE DR5 reporter, mRNA; actives raise or lower the signal
Method in brief: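 Transient MRTU transfection of HepG2; 24 h compound treatment; TriZol RNA, oligo(dT) RT, PCR, FAM labelling, capillary electrophoresis. Bidirectional fit vs DMSO. Endogenous TF activity at DR5 RARE.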

Measured: AC50

Chain of Transcription factor E2F1 (Homo sapiens) (Q01094 whole entry, looked up): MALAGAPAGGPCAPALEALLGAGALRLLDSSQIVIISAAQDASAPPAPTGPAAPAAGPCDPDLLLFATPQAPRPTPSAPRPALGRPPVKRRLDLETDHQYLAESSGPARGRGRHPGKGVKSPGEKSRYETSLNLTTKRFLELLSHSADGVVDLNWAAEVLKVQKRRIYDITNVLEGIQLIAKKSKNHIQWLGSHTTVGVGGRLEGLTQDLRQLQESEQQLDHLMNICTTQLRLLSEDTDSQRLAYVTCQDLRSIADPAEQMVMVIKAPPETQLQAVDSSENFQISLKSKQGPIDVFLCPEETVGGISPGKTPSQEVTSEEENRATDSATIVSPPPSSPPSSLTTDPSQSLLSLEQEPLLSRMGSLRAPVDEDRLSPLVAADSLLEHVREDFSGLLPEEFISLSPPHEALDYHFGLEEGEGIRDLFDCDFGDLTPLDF
Chain of Aryl hydrocarbon receptor (Homo sapiens) (P35869 whole entry, looked up): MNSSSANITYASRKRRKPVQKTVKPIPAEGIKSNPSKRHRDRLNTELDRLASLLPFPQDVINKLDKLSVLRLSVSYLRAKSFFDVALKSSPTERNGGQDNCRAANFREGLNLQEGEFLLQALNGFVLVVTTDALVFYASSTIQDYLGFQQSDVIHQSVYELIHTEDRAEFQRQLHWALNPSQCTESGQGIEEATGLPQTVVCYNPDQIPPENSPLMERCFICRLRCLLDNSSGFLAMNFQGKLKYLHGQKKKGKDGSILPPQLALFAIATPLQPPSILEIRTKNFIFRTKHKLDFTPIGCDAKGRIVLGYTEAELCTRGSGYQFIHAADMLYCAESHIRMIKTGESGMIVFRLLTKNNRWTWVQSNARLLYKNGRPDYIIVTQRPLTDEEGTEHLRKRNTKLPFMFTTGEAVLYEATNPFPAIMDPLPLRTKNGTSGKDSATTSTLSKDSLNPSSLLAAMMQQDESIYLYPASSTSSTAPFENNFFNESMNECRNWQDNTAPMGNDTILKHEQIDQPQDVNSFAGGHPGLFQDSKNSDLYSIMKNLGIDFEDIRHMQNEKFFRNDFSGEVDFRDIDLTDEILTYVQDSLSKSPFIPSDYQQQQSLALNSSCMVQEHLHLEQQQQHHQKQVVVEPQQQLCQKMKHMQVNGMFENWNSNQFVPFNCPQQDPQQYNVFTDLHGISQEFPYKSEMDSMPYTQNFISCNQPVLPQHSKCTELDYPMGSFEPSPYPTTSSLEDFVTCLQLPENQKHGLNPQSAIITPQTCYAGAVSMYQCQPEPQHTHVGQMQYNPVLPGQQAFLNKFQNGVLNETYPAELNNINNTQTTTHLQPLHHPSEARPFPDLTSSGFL
Chain of Hepatocyte nuclear factor 3-beta (Homo sapiens) (Q9Y261 whole entry, looked up): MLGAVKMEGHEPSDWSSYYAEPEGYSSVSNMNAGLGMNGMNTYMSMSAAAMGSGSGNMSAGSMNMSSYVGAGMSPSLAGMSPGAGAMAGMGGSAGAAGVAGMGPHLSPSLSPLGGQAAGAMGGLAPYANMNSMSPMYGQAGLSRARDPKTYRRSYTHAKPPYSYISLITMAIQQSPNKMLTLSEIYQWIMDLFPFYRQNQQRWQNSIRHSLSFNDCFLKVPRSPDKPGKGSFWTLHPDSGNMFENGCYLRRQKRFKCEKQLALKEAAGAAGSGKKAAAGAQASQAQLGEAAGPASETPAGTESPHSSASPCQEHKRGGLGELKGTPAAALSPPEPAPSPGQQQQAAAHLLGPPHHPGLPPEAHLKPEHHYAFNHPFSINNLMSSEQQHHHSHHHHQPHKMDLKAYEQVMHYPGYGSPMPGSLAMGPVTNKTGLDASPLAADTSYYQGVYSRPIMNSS
Chain of CCAAT/enhancer-binding protein beta (Homo sapiens) (P17676 whole entry, looked up): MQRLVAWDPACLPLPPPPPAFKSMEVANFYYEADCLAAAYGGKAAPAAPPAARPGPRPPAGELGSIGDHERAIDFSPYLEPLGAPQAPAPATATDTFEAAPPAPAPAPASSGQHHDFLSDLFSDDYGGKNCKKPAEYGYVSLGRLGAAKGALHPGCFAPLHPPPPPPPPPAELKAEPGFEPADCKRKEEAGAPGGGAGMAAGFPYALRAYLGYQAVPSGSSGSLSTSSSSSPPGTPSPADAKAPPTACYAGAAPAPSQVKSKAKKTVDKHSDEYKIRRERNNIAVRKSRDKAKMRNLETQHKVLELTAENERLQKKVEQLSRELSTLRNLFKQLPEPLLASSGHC
Chain of Retinoic acid receptor alpha (Homo sapiens) (P10276 whole entry, looked up): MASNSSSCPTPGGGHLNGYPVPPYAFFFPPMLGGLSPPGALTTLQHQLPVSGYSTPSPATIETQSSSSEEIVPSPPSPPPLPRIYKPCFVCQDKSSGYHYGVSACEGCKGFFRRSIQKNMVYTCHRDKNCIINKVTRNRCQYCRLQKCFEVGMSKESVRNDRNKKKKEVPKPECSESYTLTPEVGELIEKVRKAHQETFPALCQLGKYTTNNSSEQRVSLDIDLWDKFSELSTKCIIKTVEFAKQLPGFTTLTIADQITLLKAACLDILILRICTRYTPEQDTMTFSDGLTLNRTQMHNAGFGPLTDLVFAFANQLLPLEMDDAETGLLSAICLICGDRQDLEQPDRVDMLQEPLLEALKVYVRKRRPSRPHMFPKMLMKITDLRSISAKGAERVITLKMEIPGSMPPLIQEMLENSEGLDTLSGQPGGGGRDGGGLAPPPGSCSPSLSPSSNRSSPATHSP

CC(=O)Nc1ccc(C)cc1C
not listed: [18] | [19] | [20]
inactive: all other assays above

CCn1c2ccccc2c2cc(N)ccc21
active: [3] 31.7 µM | [5] 5.05 µM
not listed: [8] | [12] | [15] | [20]
inactive: all other assays above

Cc1ccc2ccccc2n1
active: [5] 18.3 µM
not listed: [8] | [13] | [16] | [19]
inactive: all other assays above

O=C(O)c1snc(Cl)c1Cl
active: [1] 155 µM | [4] 100 µM | [5] 14.5 µM | [6] 100 µM | [11] 164 µM | [15] 130 µM
not listed: [18] | [19] | [20]
inactive: all other assays above
